Common to all, as to design: scale not given: direction of the effect not stated beside the values
Assay [1] deals with Protein translocase subunit SecA (Escherichia coli (strain K12)) (UniProt P10408). The experiment in a line: Assay to Identify E. coli SecA ATPase Inhibitors. The class given is functional. The note with it: 30 µM.
Assay [2] concerns the target T1, Ubiquitin-activating enzyme e1, putative (Leishmania donovani (strain BPK282A1)) (UniProt E9BSI1).
T1 sequence (whole entry): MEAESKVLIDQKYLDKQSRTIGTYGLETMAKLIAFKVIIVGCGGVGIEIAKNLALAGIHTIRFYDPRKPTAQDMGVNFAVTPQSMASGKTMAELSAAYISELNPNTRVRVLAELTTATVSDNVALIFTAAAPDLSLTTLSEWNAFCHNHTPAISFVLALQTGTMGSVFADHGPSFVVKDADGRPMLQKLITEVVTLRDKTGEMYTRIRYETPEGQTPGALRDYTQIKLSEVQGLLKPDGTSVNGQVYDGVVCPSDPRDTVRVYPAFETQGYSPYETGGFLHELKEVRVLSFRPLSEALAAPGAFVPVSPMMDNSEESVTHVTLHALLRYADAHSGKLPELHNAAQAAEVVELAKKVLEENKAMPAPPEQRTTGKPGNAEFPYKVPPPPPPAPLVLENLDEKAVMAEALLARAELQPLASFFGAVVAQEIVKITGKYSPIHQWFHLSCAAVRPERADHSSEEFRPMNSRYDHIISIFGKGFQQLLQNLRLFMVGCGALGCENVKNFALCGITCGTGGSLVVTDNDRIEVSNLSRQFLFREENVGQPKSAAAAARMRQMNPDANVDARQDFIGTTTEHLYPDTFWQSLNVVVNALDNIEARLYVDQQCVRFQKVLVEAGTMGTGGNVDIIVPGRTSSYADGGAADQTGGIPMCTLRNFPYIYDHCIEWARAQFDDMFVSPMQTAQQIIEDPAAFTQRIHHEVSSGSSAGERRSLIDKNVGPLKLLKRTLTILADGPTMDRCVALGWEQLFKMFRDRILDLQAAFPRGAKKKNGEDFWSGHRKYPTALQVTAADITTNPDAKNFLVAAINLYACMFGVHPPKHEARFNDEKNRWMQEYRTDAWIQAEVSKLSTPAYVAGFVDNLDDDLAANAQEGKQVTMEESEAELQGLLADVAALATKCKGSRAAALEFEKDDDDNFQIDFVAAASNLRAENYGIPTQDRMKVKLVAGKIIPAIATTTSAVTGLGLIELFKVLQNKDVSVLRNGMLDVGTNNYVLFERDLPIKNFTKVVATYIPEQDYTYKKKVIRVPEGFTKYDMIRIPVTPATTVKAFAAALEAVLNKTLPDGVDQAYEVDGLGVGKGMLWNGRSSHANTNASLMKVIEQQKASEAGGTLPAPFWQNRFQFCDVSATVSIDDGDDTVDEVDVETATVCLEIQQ
As to the kind of experiment: Leishmania donovani Ubiquitin Activating Enzyme (LdE1). The assay is classed as functional. The note with it: 30 µM.

Assay [3] deals with T2, Aspartate--tRNA(Asp/Asn) ligase (Mycobacterium tuberculosis (strain ATCC 25618 / H37Rv)) (UniProt P9WFW3).
T2 sequence (whole entry): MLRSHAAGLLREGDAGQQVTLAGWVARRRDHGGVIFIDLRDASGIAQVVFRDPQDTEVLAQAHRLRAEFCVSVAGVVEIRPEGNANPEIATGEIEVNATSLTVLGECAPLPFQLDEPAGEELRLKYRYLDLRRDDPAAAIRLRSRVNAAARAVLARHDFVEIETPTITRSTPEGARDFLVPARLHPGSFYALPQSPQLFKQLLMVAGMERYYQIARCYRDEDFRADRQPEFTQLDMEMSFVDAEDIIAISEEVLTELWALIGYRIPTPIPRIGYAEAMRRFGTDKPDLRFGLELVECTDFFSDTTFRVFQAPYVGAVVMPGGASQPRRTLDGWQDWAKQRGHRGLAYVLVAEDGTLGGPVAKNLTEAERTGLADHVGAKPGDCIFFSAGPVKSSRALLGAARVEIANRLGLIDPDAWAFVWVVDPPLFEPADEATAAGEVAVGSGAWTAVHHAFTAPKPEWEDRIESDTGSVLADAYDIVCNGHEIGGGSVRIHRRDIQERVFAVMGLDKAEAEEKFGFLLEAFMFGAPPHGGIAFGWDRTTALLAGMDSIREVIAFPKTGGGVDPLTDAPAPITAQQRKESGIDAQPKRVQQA
As to the kind of experiment: Assay for Asp RNA synthetase-1 from Mycobacterium tuberculosis. The class given is functional. The note with it: 30 µM.

Assay [4] addresses AMP-activated protein kinase, AMPK (Homo sapiens) (UniProt P54646+O43741+P54619+Q9UGJ0+Q9Y478+Q13131+Q9UGI9). As to the kind of experiment: AMP-dependent Kinase enzyme assay. An in vitro enzyme assay that detects ADP turnover that is directly proportional to AMPK activity. This uses naive AMPK that is activated during the assay with MK-8722. The class given is functional. The note with it: 30 µM.

For assay [5], the target named is Sialic acid-binding Ig-like lectin 9 (Homo sapiens) (UniProt Q9Y336). As to the kind of experiment: Hs-Siglec9 ALPHAscreen SOP 20170721. The note with it: 10 µM. (In general: In Alpha technology, singlet oxygen from a donor bead excites a nearby acceptor bead.)
Chain of Sialic acid-binding Ig-like lectin 9 (Homo sapiens) (Q9Y336 whole entry): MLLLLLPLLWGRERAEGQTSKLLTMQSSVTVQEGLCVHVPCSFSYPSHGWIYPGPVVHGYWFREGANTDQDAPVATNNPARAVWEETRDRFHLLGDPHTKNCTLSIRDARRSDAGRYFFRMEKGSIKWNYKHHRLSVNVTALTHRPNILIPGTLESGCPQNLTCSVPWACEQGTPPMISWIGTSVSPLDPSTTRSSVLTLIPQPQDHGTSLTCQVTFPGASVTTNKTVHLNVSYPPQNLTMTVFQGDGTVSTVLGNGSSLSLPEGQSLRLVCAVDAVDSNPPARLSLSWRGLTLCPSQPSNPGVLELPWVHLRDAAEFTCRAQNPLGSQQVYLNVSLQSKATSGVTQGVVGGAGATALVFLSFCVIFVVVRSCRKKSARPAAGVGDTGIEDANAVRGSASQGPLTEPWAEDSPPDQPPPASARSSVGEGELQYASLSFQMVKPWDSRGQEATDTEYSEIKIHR
Assay [6] concerns Trypanosoma cruzi. The experiment in a line: Trypanosoma cruzi phosphomannomutase and mannose-1-phosphate guanylyltransferase assay. The assay is classed as functional. The note with it: 10 µM.
The target in assay [7] is T3, Arginase-2, mitochondrial (Homo sapiens) (UniProt P78540).
T3 sequence (whole entry): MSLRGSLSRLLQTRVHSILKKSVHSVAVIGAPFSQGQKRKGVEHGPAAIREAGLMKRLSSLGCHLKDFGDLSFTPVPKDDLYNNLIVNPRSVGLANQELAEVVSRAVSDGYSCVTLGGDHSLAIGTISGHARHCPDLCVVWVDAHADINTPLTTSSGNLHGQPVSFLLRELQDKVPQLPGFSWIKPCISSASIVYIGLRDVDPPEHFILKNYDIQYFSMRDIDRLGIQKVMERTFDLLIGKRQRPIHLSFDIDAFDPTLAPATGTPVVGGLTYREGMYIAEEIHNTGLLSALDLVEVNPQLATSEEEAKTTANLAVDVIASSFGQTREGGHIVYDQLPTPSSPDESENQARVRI
The experiment in a line: in vitro enzyme assay to detect the production of urea directly proportional to the activity of Arginase II. Note: in the data most compounds retested in dose-response had high values. The assay is classed as functional. The note with it: 33.3 µM.

The target in assay [8] is T4, Proteasome subunit beta (Trypanosoma cruzi) (UniProt O96673).
T4 sequence (whole entry): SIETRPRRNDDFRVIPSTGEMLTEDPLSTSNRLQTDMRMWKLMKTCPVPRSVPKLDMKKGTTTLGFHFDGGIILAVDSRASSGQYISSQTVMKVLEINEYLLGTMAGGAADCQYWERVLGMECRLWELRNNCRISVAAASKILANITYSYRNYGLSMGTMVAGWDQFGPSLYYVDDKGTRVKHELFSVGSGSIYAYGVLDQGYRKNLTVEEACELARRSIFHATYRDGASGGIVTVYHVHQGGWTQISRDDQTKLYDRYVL
The experiment in a line: Trypanosoma cruzi proteasome chymotrypsin-like activity (TcProtChymo) assay. Note: in the data most compounds retested in dose-response had high values. The class given is functional. The note with it: 9.37 µM.

The species entered for assay [9] is Homo sapiens. As to the kind of experiment: To identify inhibition of the IFN signalling (Jak-Stat) pathway via expression of an eGFP reporter gene under the control of an IFN-stimulated response element (ISRE) containing MxA promoter. The assay is classed as functional. The note with it: 30 µM. (In general: A reporter such as luciferase makes a cellular process visible.)

Assay [10] has as its target Shiga toxin 2 (Escherichia coli O157:H7) (UniProt P09385+P09386). The experiment in a line: E. coli 0.157:H7 Shiga Toxin SOP - stx2 screening assay. The assay is classed as functional. The note with it: 30 µM.
Assay [11] addresses T5, Tyrosyl-tRNA synthetase, putative (Trypanosoma cruzi (strain CL Brener)) (UniProt Q4DSP6).
T5 sequence (whole entry): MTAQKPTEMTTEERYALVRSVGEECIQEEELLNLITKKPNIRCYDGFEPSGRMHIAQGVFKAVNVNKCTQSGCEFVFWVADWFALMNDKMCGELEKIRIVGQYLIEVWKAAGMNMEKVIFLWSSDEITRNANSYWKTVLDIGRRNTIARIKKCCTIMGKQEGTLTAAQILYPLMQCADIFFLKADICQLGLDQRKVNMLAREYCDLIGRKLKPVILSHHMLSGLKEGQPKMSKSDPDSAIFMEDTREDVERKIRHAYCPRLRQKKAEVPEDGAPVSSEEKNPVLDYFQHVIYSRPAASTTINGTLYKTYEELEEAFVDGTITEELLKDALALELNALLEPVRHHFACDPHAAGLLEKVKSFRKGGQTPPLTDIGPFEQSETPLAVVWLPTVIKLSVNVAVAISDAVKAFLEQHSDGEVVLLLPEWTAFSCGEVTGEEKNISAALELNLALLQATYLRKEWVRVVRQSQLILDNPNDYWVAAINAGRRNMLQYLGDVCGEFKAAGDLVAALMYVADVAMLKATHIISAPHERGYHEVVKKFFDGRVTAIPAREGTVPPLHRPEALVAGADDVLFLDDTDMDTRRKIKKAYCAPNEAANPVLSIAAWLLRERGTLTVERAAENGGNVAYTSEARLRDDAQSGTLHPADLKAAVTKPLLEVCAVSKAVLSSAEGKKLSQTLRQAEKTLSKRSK
The experiment in a line: Trypanosoma cruzi tyrosyl tRNA synthetase (TcYRS) _High Tyrosine SOP. Note: in the data most compounds retested in dose-response had high values. The assay is classed as functional. The note with it: 30 µM.

For assay [12], the target named is T5, Tyrosyl-tRNA synthetase, putative (Trypanosoma cruzi (strain CL Brener)). The experiment in a line: Trypanosoma cruzi tyrosyl tRNA synthetase (TcYRS) SOP. The class given is functional. The note with it: 30 µM.
Assay [13] addresses Chromo domain-containing protein 1 (Saccharomyces cerevisiae (strain ATCC 204508 / S288c) (Baker's yeast)) (UniProt P32657). The experiment in a line: ScCHD-1 Enzyme Inhibition Assay. Note: in the data most compounds retested in dose-response had high values. The class given is functional. The note with it: 30 µM.

Structures are written as SMILES. For some assays here: Potency and affinity values are given separately.

Chain of Protein translocase subunit SecA (Escherichia coli (strain K12)) (P10408 whole entry): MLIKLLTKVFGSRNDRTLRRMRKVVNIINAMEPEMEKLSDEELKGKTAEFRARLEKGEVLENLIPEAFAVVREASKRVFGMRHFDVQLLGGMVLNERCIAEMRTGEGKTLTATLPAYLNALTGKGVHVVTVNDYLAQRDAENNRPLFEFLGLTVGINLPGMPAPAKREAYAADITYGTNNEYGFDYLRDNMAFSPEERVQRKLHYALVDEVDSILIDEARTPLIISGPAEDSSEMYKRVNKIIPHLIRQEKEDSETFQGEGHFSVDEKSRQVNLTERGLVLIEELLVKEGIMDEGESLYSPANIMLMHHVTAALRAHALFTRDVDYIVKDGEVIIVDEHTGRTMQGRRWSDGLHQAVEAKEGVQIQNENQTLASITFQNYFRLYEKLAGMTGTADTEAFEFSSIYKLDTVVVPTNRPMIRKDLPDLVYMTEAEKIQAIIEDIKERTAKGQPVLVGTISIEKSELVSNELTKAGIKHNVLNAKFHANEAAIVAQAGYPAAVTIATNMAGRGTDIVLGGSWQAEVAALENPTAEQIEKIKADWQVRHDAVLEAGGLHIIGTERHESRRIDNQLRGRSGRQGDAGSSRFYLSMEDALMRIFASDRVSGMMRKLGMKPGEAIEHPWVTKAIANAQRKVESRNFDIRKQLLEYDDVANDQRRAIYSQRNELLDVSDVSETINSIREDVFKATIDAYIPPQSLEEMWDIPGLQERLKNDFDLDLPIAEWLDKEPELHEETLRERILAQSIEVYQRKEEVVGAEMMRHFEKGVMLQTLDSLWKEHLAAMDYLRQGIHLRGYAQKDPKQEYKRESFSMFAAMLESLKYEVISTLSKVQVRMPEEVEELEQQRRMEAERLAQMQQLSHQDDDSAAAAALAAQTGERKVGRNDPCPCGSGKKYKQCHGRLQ
Chain of Chromo domain-containing protein 1 (Saccharomyces cerevisiae (strain ATCC 204508 / S288c) (Baker's yeast)) (P32657 whole entry, the tested form may be a part): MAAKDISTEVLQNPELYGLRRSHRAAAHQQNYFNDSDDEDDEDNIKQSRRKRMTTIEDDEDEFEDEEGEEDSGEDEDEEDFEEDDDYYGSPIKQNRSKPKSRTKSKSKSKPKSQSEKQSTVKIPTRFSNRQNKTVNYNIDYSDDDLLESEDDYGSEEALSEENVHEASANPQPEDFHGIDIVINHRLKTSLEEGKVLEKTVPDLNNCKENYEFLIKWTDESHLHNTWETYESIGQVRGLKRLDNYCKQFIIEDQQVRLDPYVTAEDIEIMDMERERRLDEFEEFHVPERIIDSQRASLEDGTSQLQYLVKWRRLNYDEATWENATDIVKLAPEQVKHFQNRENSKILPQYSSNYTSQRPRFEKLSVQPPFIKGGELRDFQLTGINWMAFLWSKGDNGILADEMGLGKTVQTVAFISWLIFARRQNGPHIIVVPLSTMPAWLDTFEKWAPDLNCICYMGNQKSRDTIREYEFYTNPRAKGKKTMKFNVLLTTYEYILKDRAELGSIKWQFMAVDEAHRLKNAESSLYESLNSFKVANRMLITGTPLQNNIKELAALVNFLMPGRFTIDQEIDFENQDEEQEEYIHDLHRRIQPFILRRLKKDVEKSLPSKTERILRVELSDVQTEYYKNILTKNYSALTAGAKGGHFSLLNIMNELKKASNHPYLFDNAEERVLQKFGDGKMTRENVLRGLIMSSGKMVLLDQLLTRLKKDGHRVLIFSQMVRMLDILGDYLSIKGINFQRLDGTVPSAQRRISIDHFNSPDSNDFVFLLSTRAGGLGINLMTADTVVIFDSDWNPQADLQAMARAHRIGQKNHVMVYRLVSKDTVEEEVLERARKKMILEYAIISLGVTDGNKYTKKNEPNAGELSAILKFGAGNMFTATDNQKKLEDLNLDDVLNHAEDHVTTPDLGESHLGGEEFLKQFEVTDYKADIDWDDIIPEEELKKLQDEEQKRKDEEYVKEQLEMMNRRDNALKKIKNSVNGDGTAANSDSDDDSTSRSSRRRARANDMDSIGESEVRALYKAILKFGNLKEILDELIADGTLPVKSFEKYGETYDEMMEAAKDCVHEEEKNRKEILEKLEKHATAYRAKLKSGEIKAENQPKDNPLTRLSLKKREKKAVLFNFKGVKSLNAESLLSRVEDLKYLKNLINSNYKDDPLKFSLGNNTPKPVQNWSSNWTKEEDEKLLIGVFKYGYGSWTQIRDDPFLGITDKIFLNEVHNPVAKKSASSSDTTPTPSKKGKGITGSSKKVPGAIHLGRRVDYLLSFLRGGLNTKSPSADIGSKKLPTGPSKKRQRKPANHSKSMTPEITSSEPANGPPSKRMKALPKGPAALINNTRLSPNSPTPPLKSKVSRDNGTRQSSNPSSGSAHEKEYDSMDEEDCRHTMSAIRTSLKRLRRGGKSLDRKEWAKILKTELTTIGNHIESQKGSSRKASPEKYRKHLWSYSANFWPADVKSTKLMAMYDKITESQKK

In the case of `CC(C)=CCN1C(=O)[C@H]2CC[C@@H]1CN(Cc1cccnc1N)C2`, the Percent Effect was 5.73% in assay [1]; 4.17% in assay [2]; 4.65% in assay [3]; 1.92% in assay [4]; 2% in assay [5]; -5.34% in assay [6]. Also, the Percent Effect was 3.53% in assay [7]; 23.7% in assay [8]; 7.39% in assay [9]; -25.3% in assay [10]; 7.37% in [11]; 2.56% in [12]. For the same compound, the Percent Effect in [13] was 2.83%.

On to `O=C(N[C@H]1CN[C@H]2CCCO[C@H]21)c1cccnc1`, for which the Percent Effect was 1.71% in assay [1]; 16.4% in [2]; -0.775% in assay [3]; -3.57% in assay [4]; 7.91% in [5]; 5.36% in assay [6]. The Percent Effect in assay [7] is -2.4%; in [8], 9.33%; in assay [9], 8.46%; in [10], -2.82%; in [11] it was 8.33%; in assay [12] it was 11.1%. For the same compound, the Percent Effect in assay [13] is -3%.

Consider `O=C(c1ccsc1)N1CCN2C[C@H](OCc3cccnc3)C[C@H]2C1`, for which the Percent Effect in assay [1] is -4.24%; in [2], 10.7%; in assay [3] it was -1.78%; in assay [4], 8.09%; in assay [5], -1.36%; in assay [6], -4.53%. In addition, the Percent Effect in assay [7] is 3.96%; in [8], 11.5%; in assay [9], 8.09%; in assay [10], 1.7%; in assay [11] it was 1.06%; in assay [12], -8.97%. Besides, the Percent Effect in assay [13] is -3.5%.

On to `c1cc(CN2CCO[C@H]3[C@H](OCC4CCCC4)CC[C@@H]32)ccn1`, for which the Percent Effect in [1] is -2.78%; in assay [2], 5.41%; in assay [3], 5.76%; in assay [4] it was 0.694%; in assay [5] it was -1.13%; in assay [6], -3.81%. Moreover, the Percent Effect in assay [7] is 1.59%; in [8] it was 19%; in [9], 24.5%; in assay [10], 1.34%; in assay [11], -2.16%; in [12] it was 7.69%. Further, in assay [13], the Percent Effect was determined as 2.01%.

Take `CCNC(=O)NC(=O)CNC1(c2noc(C)n2)CCCCC1`: the Percent Effect in [1] is -8.65%; in assay [2], 15.8%; in assay [3], 0.329%; in [4], -3.69%; in assay [5], -6.42%; in assay [6], 6.91%. Besides, the Percent Effect in assay [7] was -5.92%; in assay [8] it was 8.34%; in assay [9] it was 6.39%; in [10], 4.43%; in assay [11] it was 3.19%; in assay [12], -7.79%. Moreover, in assay [13], the Percent Effect is -19.2%.

Values taken from ChEMBL document CHEMBL3988442, “University of Dundee, Small-Polar-MMV Screening Library” (2021).
